19 compounds from PubChem BioAssay (NCATS) can be followed below.

One experiment has as its system TAB109. Briefly: qHTS profiling for inhibitors of Plasmodium falciparum proliferation (AID 504749). Note: potency is the fitted concentration of half-maximal effect. To be noted: P. falciparum in erythrocytes, SYBR Green DNA, 72 h; series mostly up to 28.7 µM. In short, it runs like this:
(§1)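 In a 72 h erythrocytic culture (37 C, humidified, 5% CO2) at 2.5% hematocrit and 0.3% starting parasitemia, compounds were tested; SYBR Green I in detergent lysis buffer stained parasite DNA overnight.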
(In general: qHTS replaces the single test concentration by a dilution series.)

Another experiment concerns TAB113. The experiment is described as above. To be noted: P. falciparum in erythrocytes, SYBR Green DNA, 72 h; series mostly up to 28.7 µM. In short, it runs like this:
as §1

For a further experiment, the system named is TAB165. The experiment is described as above. The conditions noted are these: P. falciparum in erythrocytes, SYBR Green DNA, 72 h; series mostly up to 28.7 µM. In short, it runs like this: as §1
For another experiment, the system named is W2. Described as above. The conditions noted are these: P. falciparum in erythrocytes, SYBR Green DNA, 72 h; series mostly up to 28.7 µM. A digest of the protocol:
as §1

Another experiment has as its system CRL-7250. Nature of the experiment: Cytotoxic Profiling of Annotated Libraries Using Quantitative High-Throughput Screening (AID 1296008). For max response: % is set by controls: 0 for no effect and ±100 for the full control effect. To be noted: Five cell lines viability, CellTiter-Glo ATP luminescence, 48-72 h; hits give low values. In short, it runs like this:
(§2)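 Cytotoxicity was measured as CellTiter-Glo ATP luminescence, read after 10 min at room temperature. Compound treatment of the cells lasted 48 or 72 hr at 37 degrees Celsius in a qHTS format.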
A general note: ATP-based viability assays read luminescence as a measure of living cells.

Another experiment deals with HEK293. The description is as above. To be noted: Five cell lines viability, CellTiter-Glo ATP luminescence, 48-72 h; hits give low values. A digest of the protocol: as §2
Experiment [1] deals with HaCat. Described as above. The conditions noted are these: Five cell lines viability, CellTiter-Glo ATP luminescence, 48-72 h; hits give low values. In short, it runs like this:
as §2

Another experiment deals with KB-3-1. Described as above. The conditions noted are these: Five cell lines viability, CellTiter-Glo ATP luminescence, 48-72 h, hits give low values. In short, it runs like this:
as §2

For a further experiment, the system named is NIH3T3. Described as above. To be noted: Five cell lines viability, CellTiter-Glo ATP luminescence, 48-72 h; hits give low values. In short, it runs like this: as §2
Experiment [2] has as its system HACAT. Briefly: qHTS assay to identify novel small-molecules to repurpose for Merkel cell carcinoma treatment (AID 1296009). To be noted: MCC and control cell lines, CellTiter-Glo viability, 72 h; at 44.8 µM (top of the series) unless noted. A digest of the protocol: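 Cell viability measured by CellTiter-Glo following 72 hr compound treatment at 37 degree celsius, with NPC and MIPE libraries tested in 8- and 11-point concentration series.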

Inconclusive results are not listed. A number with no mark means an inactive call. Activity calls are given as the source filed them. Calls come from the whole dose curve; as a rule, active = well fitted inhibition curve with a large enough effect; inconclusive = small, poorly fitted or top-dose-only effect; inactive = flat fitted curve, though single readings scatter. Where a SMILES comes first, the peptide text is derived from it. Bridges are numbered along the chain shown (N, C = ends). [ ]: non-standard residue; d: D form. hArg = N=C(N)NCCCC[C@H](N)C(=O)O; Mpa = O=C(O)CCS
Note: nearly all actives have a fitted effect of over 60% in size.

Take `NC(=O)[C@@H]1CSSCCC(=O)N[C@@H](CCCCN=C(N)N)C(=O)NCC(=O)N[C@@H](CC(=O)O)C(=O)N[C@@H](Cc2c[nH]c3ccccc23)C(=O)N2CCC[C@H]2C(=O)N1` ([Mpa][hArg]GDWPC-NH2; disulfide 1-7): the Potency result in the experiment on TAB109, in the experiment on TAB113, with TAB165 and with W2 was “inactive” each time. In addition, the compound was classed as inactive with CRL-7250, in the experiment with HaCat [1] and in the experiment on HACAT [2]. For the same compound, the max response in the experiment on HEK293 was -7.03%; with KB-3-1, 3.01%; with NIH3T3 it was -4.92%.

Consider `CCN1CC(CCN2CCOCC2)C(c2ccccc2)(c2ccccc2)C1=O` (centres undefined), for which the Potency entry with TAB113 and with TAB165 was “inactive” throughout. In the experiment on W2, the Potency is 9.53 µM (active). In addition, the max response is 2.93% in the experiment on CRL-7250, -5.24% in the experiment with HEK293, -4.5% with KB-3-1 and 2.99% in the experiment on NIH3T3. For the same compound, the compound was called inactive in the experiment with HaCat [1] and in the experiment with HACAT [2].

As for `Cc1cc(O)cc(C)c1Cl`, the Potency in the experiment on W2 is 7.57 µM (active). The max response was -1.3% with CRL-7250, 4.13% in the experiment with KB-3-1 and 1.17% with NIH3T3. The compound was classed as inactive with HEK293, in the experiment on HaCat [1] and with HACAT [2].

In the case of `CCOC(=O)c1cccnc1`, the Potency entry in the experiment on TAB109, with TAB113, in the experiment with TAB165 and with W2 was “inactive” each time. Also, the max response in the experiment on CRL-7250 is -2.26%; with HEK293, -0.734%; in the experiment on KB-3-1 it was 2.38%; in the experiment with NIH3T3 it was 2.73%. In addition, the outcome with HaCat [1] and in the experiment on HACAT [2] was inactive.

For the compound `CCN(CC)CC1CCCCN1CC(=O)N1c2ccccc2C(=O)Nc2cccnc21` (centres undefined), the Potency entry in the experiment with TAB109, in the experiment on TAB113, with TAB165 and in the experiment on W2 was “inactive” throughout. Besides, the max response in the experiment on CRL-7250 was -4.06%; with HEK293 it was 4.03%; in the experiment on KB-3-1 it was 6.89%; in the experiment on NIH3T3, 4.32%. In addition, the compound was called inactive with HaCat [1] and with HACAT [2].

Consider `CCCCCCCCCCCCCCCCC(C(=O)O)C(O)(CC(=O)O)C(=O)O` (centres undefined), for which the Potency result with TAB109, with TAB113 and in the experiment with TAB165 was “inactive” in each case. Moreover, the compound was called inactive in the experiment on CRL-7250 and with HEK293. Besides, the results for the max response in the experiment on HaCat [1], with KB-3-1 and with NIH3T3 were 2.76%, 6.88% and 0.574%, respectively.

Take `Cc1cc(C)c(NC(=O)CN(CC(=O)O)CC(=O)O)c(C)c1Br`: in the experiment with W2, the Potency entry was “inactive”. Moreover, the max response in the experiment with CRL-7250 was -2.84%; in the experiment with HEK293, -7.54%; in the experiment on KB-3-1, 14.1%; with NIH3T3, -1.07%. Moreover, the result with HaCat [1] and in the experiment with HACAT [2] was inactive.

On to `Cc1c(C)c2c(c(C)c1OC(=O)c1cccnc1)CC[C@@](C)(CCC[C@H](C)CCC[C@H](C)CCCC(C)C)O2`, for which the Potency result in the experiment with TAB109, in the experiment with TAB113, with TAB165 and with W2 was “inactive” in each case. Moreover, the compound was called inactive in the experiment with CRL-7250 and in the experiment on NIH3T3. The max response was -1.31% in the experiment with HEK293, 0.9% in the experiment with HaCat [1] and 1.29% with KB-3-1.

As to `CC(N)CCCC(C)(C)O` (centres undefined), the Potency result in the experiment on TAB109, with TAB113, in the experiment on TAB165 and with W2 was “inactive” throughout. Besides, the max response in the experiment on CRL-7250 was -9.12%; in the experiment on HEK293, -17.6%; with KB-3-1, 2.21%. The call with HaCat [1], with NIH3T3 and with HACAT [2] was inactive.

Turning to `O=C(O)c1ccc[n+]([O-])c1`, the Potency result with TAB109, in the experiment with TAB113, in the experiment on TAB165 and in the experiment on W2 was “inactive” in each case. The compound was classed as inactive in the experiment on CRL-7250, in the experiment with HaCat [1], in the experiment on NIH3T3 and in the experiment on HACAT [2]. Further, the figures for the max response in the experiment on HEK293 and in the experiment on KB-3-1 were -0.144% and -1.65%, respectively.

On to `CCN(CC)CCc1nc(-c2ccccc2)no1`, for which the Potency entry with TAB109, with TAB113, in the experiment with TAB165 and in the experiment on W2 was “inactive” throughout. Moreover, the max response in the experiment on CRL-7250 is 3.52%; in the experiment with HEK293, -5.93%; in the experiment on HaCat [1], 4.68%; in the experiment on KB-3-1, 7.98%; in the experiment on NIH3T3, 1.98%.

As for `O=c1[nH]c2cc(C(F)(F)F)c(N3CCOCC3)cc2n(CP(=O)(O)O)c1=O`, the Potency result in the experiment on TAB109, in the experiment on TAB113, in the experiment on TAB165 and in the experiment with W2 was “inactive” throughout. Also, the outcome in the experiment with CRL-7250 and in the experiment with NIH3T3 was inactive. For the same compound, the max response with HEK293 was 2.88%; in the experiment with HaCat [1], 2.4%; in the experiment on KB-3-1, 8.61%.

As for `O=C(O)c1ccccc1C(=O)Nc1ccc(S(=O)(=O)Nc2nccs2)cc1`, the Potency entry in the experiment on TAB109, in the experiment on TAB113, in the experiment on TAB165 and with W2 was “inactive” in each case. In addition, the max response is -2.05% in the experiment on CRL-7250, -2.6% in the experiment on HaCat [1], 5.93% with KB-3-1 and -7.95% in the experiment with NIH3T3. In addition, the compound was called inactive with HEK293.

Take `Cc1cc(=O)[nH]c(=S)[nH]1`: the Potency entry in the experiment on TAB109, in the experiment with TAB113, in the experiment with TAB165 and in the experiment with W2 was “inactive” each time. Also, the max response in the experiment on CRL-7250 was 1.13%; with HEK293 it was -1.11%; in the experiment with HaCat [1] it was -13.5%; in the experiment on KB-3-1 it was -0.427%. In addition, in the experiment on NIH3T3, the call was inactive.

In the case of `OC[C@@H](O)[C@@H](O)[C@H](O)[C@H](O)CO`, the Potency entry in the experiment on TAB109, with TAB113, in the experiment with TAB165 and with W2 was “inactive” throughout. Besides, the max response in the experiment with CRL-7250 is -5.84%; in the experiment with HaCat [1], 0.927%; with KB-3-1 it was 5.16%; in the experiment on NIH3T3 it was -8.98%. The result in the experiment on HEK293 was inactive.

Take `CCCCC1(COC(=O)CCC(=O)O)C(=O)N(c2ccccc2)N(c2ccccc2)C1=O`: the Potency result in the experiment on TAB109, in the experiment with TAB113, in the experiment on TAB165 and in the experiment with W2 was “inactive” in each case. Besides, the call in the experiment on CRL-7250 and in the experiment on NIH3T3 was inactive. Further, the results for the max response with HEK293, in the experiment on HaCat [1] and in the experiment on KB-3-1 were -6.41%, -4.26% and 2.02%, respectively.

On to `O=C(CN1CCNCC1)NC1CCCCC1`, for which the Potency entry in the experiment on TAB109, in the experiment with TAB113, in the experiment with TAB165 and in the experiment on W2 was “inactive” each time. Moreover, the max response is -5.07% in the experiment with CRL-7250, -4.92% in the experiment with HEK293, 0.716% with HaCat [1] and 2.43% with KB-3-1. Further, the outcome in the experiment with NIH3T3 is “inactive; activator”.

With `O=C(OOC(=O)c1ccccc1)c1ccccc1`, the Potency entry with TAB109, in the experiment on TAB113, in the experiment on TAB165 and in the experiment on W2 was “inactive” throughout. Moreover, the result in the experiment on CRL-7250 and in the experiment on NIH3T3 was inactive. The max response in the experiment on HEK293 was 2.9%; in the experiment with HaCat [1] it was -8.52%; with KB-3-1 it was -3.15%.

For the compound `CCCCCC(C)N` (centres undefined), the Potency result in the experiment on TAB113 and with TAB165 was “inactive” throughout. Further, the max response in the experiment with CRL-7250 is -6.66%; in the experiment with HEK293, -4.16%; in the experiment on HaCat [1], -0.897%; in the experiment on KB-3-1, -3.94%; in the experiment on NIH3T3, 3.25%.
